PubChem BioAssay
Activity calls are given as the source filed them.

Columns and labels:
[1] = A549 cell viability effects, profiling panel, calcein-AM fluorescence, 48 h, basal (AID 1162); conditions: higher = more signal
[2] = adipocyte viability effects, profiling panel, cell-based, 3T3-L1 adipocytes, calcein-AM fluorescence, 48 h, basal (AID 1163); conditions: 3T3-L1 adipocytes viability, higher = more signal
[3] = HepG2 cell viability effects, profiling panel, calcein-AM fluorescence, 48 h, basal (AID 1164); conditions: higher = more signal
[4] = MM1S cell viability effects, profiling panel, calcein-AM fluorescence, 48 h, basal (AID 1165); conditions: higher = more signal;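 further: viability of MM1S multiple myeloma cells under basal unstimulated conditions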
[5] = basal RPMI8226 viability, no added stimulus, profiling panel, cell-based, calcein-AM fluorescence, 48 h, PK04 Diversity Set (AID 1166); conditions: RPMI8226 myeloma viability, higher = more signal;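 further: cells grown under basal conditions without added stimulus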
[6] = basal HepG2 mitochondrial membrane potential changes, profiling panel, cell-based, JC-1 fluorescence, 24 h, 100 nL compound (AID 1167); conditions: higher = more signal
[7] = basal 3T3-L1 adipocyte mitochondrial potential changes, profiling panel, cell-based, JC-1 fluorescence, 3T3-L1 adipocytes, 24 h, 100 nL compound (AID 1168); conditions: JC-1 mitochondrial fluorescence, higher = more signal, called active from +8 up or from −8 down
[8] = basal RPMI8226 mitochondrial membrane potential changes, profiling panel, cell-based, JC-1 fluorescence, 24 h, 100 nL compound (AID 1169); conditions: RPMI8226 myeloma, JC-1 mitochondrial potential fluorescence, higher = more signal
[9] = basal MM1S mitochondrial membrane potential changes, profiling panel, cell-based, JC-1 fluorescence, 24 h, 100 nL compound (AID 1170); conditions: higher = more signal
[10] = A549 lung cancer cell viability effects, profiling panel, resazurin fluorescence, 24 h, PK04 Diversity Set (AID 1171); conditions: higher = more signal, called active from +8 up or from −8 down
Further: test concentration not given here.

SMILES	z-score [1]	z-score [2]	z-score [3]	z-score [4]	z-score [5]	z-score [6]	z-score [7]	z-score [8]	z-score [9]	z-score [10]
COc1cc(NN2C(C(O)C3CCCCC3)C=CC3C(=O)N(C)C(=O)C32)cc(OC)c1OC (stereo not given)	-0.536	-0.0026	-0.848	-0.197	0.436	-0.326	-0.657 (inactive)	0.316	0.144	-0.825 (inactive)
CC1CC/C=C\[C@H]2OC34C=CCN(C(C)(C)C)C(=O)[C@H]3N(C(CO)C(C)C)C(=O)[C@@H]4C2C(=O)O1 (stereo not given in full)	0.0643	0.385	-0.554	1.61	0.136	-0.976	-0.295 (inactive)	-0.622	-0.516	-0.266 (inactive)
COc1ccc(C(O)C2C=CC3C(=O)N(c4ccccc4)C(=O)C3N2Nc2ccccc2F)cc1 (stereo not given)	-0.775	0.406	-0.596	-0.808	-2.08	-0.334	-0.149 (inactive)	-0.288	-0.855	0.21 (inactive)
CCCNC(=O)[C@@]1(C)c2ccccc2C(=O)N(Cc2ccccc2)[C@H]1c1ccc(CO)cc1	-0.0623	0.47	1.03	-0.542	0.485	4.13	-0.0853 (inactive)	-0.415	1.14	1.47 (inactive)
COc1ccc([Si](C)(C)[C@@H]2[C@@H](CCn3cc([C@H](O)c4ccccc4)nn3)O[C@]3(C(=O)N(Cc4cccc(N5C(=O)c6cccc7cccc5c67)c4)c4ccccc43)[C@H]2C)cc1	-0.381	0.0092	0.3	-0.189	-2.11	1.07	-0.265 (inactive)	-0.681	-0.193	-1.26 (inactive)
CCCC=C(CCC)[C@@H](NC(=O)CCc1ccccc1)c1ccc(C(F)(F)F)cc1	-0.894	-0.265	-0.481	-1.2	-2.01	2.18	-0.933 (inactive)	-0.0403	-0.774	0.569 (inactive)
COCCOC(=O)N1C(=O)[C@@]2(c3cc(C#CCCO)ccc31)[C@H](C(N)=O)[C@H]1C(=O)O[C@H](c3ccccc3)[C@H](c3ccccc3)N1[C@@H]2c1ccc(OCCO)cc1	0.518	0.0809	0.325	-0.971	-0.859	-1.78	0.959 (inactive)	-0.505	-0.0622	-0.0958 (inactive)
COCC1C2CC[C@H]3C(OCc4ccc(OC)cc4)OC[C@]4(C)[C@H]3C2=C(CN4C(=O)OC(C)(C)C)[C@H](C)C1COC (stereo not given in full)	-0.226	0.335	0.919	-2.64	-4.48	5.54	-0.664 (inactive)	-0.205	-1.22	-0.0834 (inactive)
C=C(/C(=C/C[C@H](OC(=O)c1ccncc1)c1ccccc1OCCO)c1cnc2ccccc2c1)C(C)C	0.0894	-0.253	-0.444	-1.26	-0.906	0.96	-0.482 (inactive)	-0.331	-0.174	1.35 (inactive)
O=C1C2C=CC(C(O)C=Cc3ccc([N+](=O)[O-])cc3)N(Nc3ccccc3)C2C(=O)N1c1ccccc1 (stereo not given)	2.48	-0.123	1.28	0.0385	-0.0477	-0.0526	-1.19 (inactive)	-0.175	-0.951	-0.102 (inactive)
C=C(/C(=C/C[C@@H](OC(=O)c1ccncc1)c1cccc(OCCO)c1)c1cnc2ccccc2c1)C(C)C	0.509	1.55	0.0856	-2.52	-0.467	1.42	-0.45 (inactive)	-0.533	0.817	0.128 (inactive)
COc1ccc(C#Cc2ccc3c(c2)[C@]2(C(=O)N3)[C@H](c3ccc(OCCO)cc3)N3[C@H](c4ccccc4)[C@H](c4ccccc4)OC(=O)[C@H]3[C@@H]2C(=O)N2CCc3cc(OC)c(OC)cc3C2)cc1	0.0926	0.485	0.477	-1.25	0.343	0.37	3.73 (inactive)	-1.23	-1.49	-0.0906 (inactive)
COc1cc(NN2C(C(O)c3cc(OC)c(OC)c(OC)c3)C=CC3C(=O)N(c4ccccc4)C(=O)C32)cc(OC)c1OC (stereo not given)	-0.94	0.641	-0.455	-0.881	-0.373	-0.132	-0.768 (inactive)	-0.286	-0.755	-1.11 (inactive)
COc1ccc([Si](C)(C)[C@H]2[C@H](CCO)O[C@@]3(C(=O)N(Cc4ccccc4)c4ccc(N5C(=O)c6ccccc6Oc6ccccc65)cc43)[C@@H]2C)cc1	-1.01	0.271	-3.26	-1.7	-3.51	0.0091	-0.404 (inactive)	-0.896	-1.53	-2.28 (inactive)
CC(C)CNC(=O)[C@@H]1c2ccccc2C(=O)N(C2CCCCC2)[C@H]1c1ccc(CO)cc1	2.93	0.258	1.41	0.0402	0.424	4.35	1.16 (inactive)	0.301	-0.605	2.26 (inactive)
CN(C)C(=O)[C@@]1(CCC(=O)OC(C)(C)C)N=C(c2ccc(OCCCO)cc2)O[C@H]1c1ccccc1CN=[N+]=[N-]	-0.286	-0.607	0.423	-0.124	-0.389	0.628	-0.682 (inactive)	-1.18	-0.496	1.19 (inactive)

SMILES	z-score [1]	z-score [2]	z-score [3]	z-score [4]	z-score [5]	z-score [6]	z-score [7]	z-score [8]	z-score [9]	z-score [10]
C=C[C@@H](OC)[C@H](OC(=O)Nc1ccc(SC)cc1)c1ccc(OCCO)cc1	-0.568	0.222	-0.587	-2.08	-1.56	-2.68	0.286 (inactive)	-0.151	-0.333	-0.285 (inactive)
COC(=O)[C@@]1(Cc2ccccc2)[C@H]2c3cc(C(=O)N4CCCC4)n(CCSCCO)c3C[C@H]2CN1C(=O)c1ccccc1	-0.52	0.629	0.422	-0.451	-0.874	0.59	-1.19 (inactive)	0.26	0.0172	-0.845 (inactive)
COC(=O)[C@@]1(Cc2ccc(F)cc2)[C@H]2c3cc(C(=O)N(C)C)n(Cc4c(CO)[nH]cc(C)c4=O)c3C[C@H]2CN1C(=O)c1ccccc1	-0.108	0.837	-0.554	-1.33	-0.372	-0.3	-0.91 (inactive)	-0.00352	-0.895	-1.42 (inactive)
C=CCN1C(=O)[C@@]2(O[C@@H](CCO)[C@H]([Si](C)(C)c3ccc(OC)cc3)[C@H]2C)c2cc(N3CCOC3=O)ccc21	-2.23	1.33	-4.75	-2.77	-4.38	-2.9	1.25 (inactive)	-1.08	-2.3	-3.36 (inactive)
O=c1cccc(-c2ccc(F)cc2)o1	-0.562	0.616	-0.606	-0.0871	-0.913	0.0366	0.5 (inactive)	0.036	-0.0644	-0.0964 (inactive)
CN1C(=O)C2C(C1=O)C1C=C(CCCO)C2C(c2cccs2)N1Cc1cc2c(cc1Br)OCO2 (stereo not given)	0.952	0.225	0.557	-0.635	-1.44	-0.129	-0.859 (inactive)	-0.309	0.872	-0.0723 (inactive)
COc1cc2c(cc1O)C(c1cccs1)N(Cc1sc3ccccc3c1Cl)CC2 (stereo not given)	-3.77	0.623	-4.6	-3.27	-4.2	-3.1	-0.197 (inactive)	-0.894	-0.194	-0.403 (inactive)
CC(C)[C@H]1NC(=O)[C@@]23C(=O)N[C@@H](Cc4ccccc4)C2[C@H](C)[C@@]2(C)O[C@H]2C3/C=C/CCC/C=C/CNC(=O)[C@H](Cc2ccccc2)NC1=O (stereo not given in full)	-0.315	0.532	0.304	-0.837	-1.6	1.18	-0.499 (inactive)	-0.157	1.84	-1.25 (inactive)
COC(=O)[C@@]1(Cc2ccccc2)[C@H]2c3cc(C(=O)N(C)C)n(CCn4cc([N+](=O)[O-])nc4C)c3C[C@H]2CN1C(=O)c1ccccc1	-0.461	0.297	-1.17	0.506	0.911	0.547	0.0518 (inactive)	-0.0192	0.377	-0.0815 (inactive)
COCCOC(=O)N1C(=O)[C@@]2(c3cc(C#CC4(O)CCCCCC4)ccc31)[C@H](C(=O)N1CCN(c3ncccn3)CC1)[C@H]1C(=O)O[C@H](c3ccccc3)[C@H](c3ccccc3)N1[C@@H]2c1ccccc1OCCO	-0.118	0.481	-0.594	-0.483	-1.98	-0.151	0.909 (inactive)	-0.288	-0.589	-0.0171 (inactive)
CC(C)CNC(=O)[C@@]1(c2ccc([N+](=O)[O-])cc2)CC(=O)N(C2CCCCC2)[C@@H]1c1ccc(CO)cc1	-0.0452	0.389	-0.004	-0.41	0.542	0.634	-0.6 (inactive)	-0.426	0.771	0.436 (inactive)
COC(=O)C1=CC(CCCO)=CC(c2ccc(CN3CCCC3)cc2)N(Cc2cc3c(cc2Br)OCO3)C=C1C(=O)OC (stereo not given)	-0.392	0.151	0.0308	0.0875	0.046	0.516	-0.251 (inactive)	0.144	-0.0408	0.652 (inactive)
COc1ccc(C(=O)Nc2cccc(CN3C(=O)[C@]4(O[C@H](CCn5cc([C@H](O)c6ccccc6)nn5)[C@@H]([Si](C)(C)c5ccc(OC)cc5)[C@@H]4C)c4ccccc43)c2)cc1	-1.17	0.408	-2.1	-3.03	-2.99	2.27	-0.386 (inactive)	-0.989	-1.12	-2.56 (inactive)
O=C1OCCC/C=C\[C@H]2OC34C=CCN(c5ccc6ccccc6c5)C(=O)[C@H]3N(CCCO)C(=O)[C@@H]4C12 (stereo not given in full)	-0.416	1.34	0.275	0.392	-0.686	-0.36	-0.41 (inactive)	-0.0534	1.37	0.252 (inactive)
O=C1C2C=CC(C(O)c3cccc(O)c3)N(Nc3ccccc3)C2C(=O)N1c1ccccc1 (stereo not given)	-0.671	-0.096	-1.22	-0.109	-0.444	-2.04	0.166 (inactive)	-0.0193	-1.37	-0.224 (inactive)
CCN(CC)c1ccc(N2CC=CC34O[C@@H]5C=CCCOC(=O)C5[C@H]3C(=O)N(CCO)[C@@H]4C2=O)cc1 (stereo not given in full)	-0.126	1.11	-0.618	0.766	-0.073	-0.178	0.0903 (inactive)	0.277	0.639	-0.0198 (inactive)
